ALR H2O2 inh: inhibitors of human ALR sulfhydryl oxidase, primary screen, biochemical, H2O2 detection, HRP-luminol luminescence, single point; purified ALR, DTT oxidation; inhibition, % (no concentration beside the values); actives 3.8% (n = 290,000);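 active = mean replicate inhibition above about 79%, with every replicate also reaching it, limit read from the data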
A3A deaminase: APOBEC3A ssDNA deaminase inhibitors, primary screen, selectivity assay for APOBEC3G inhibitor project, biochemical, FAM/TAMRA oligo cleavage fluorescence. DNA dC->dU-editing enzyme APOBEC-3A (Homo sapiens), P31941. recombinant A3A, FAM/TAMRA ssDNA deamination fluorescence. inhibition, % at 20 µM. actives 0.41% (n = 330,000);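 active = at least 40% inhibition at 20 µM here, with at most 30% in a related deaminase screen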;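 note: plate controls were A3A with DMSO for no effect and wells lacking A3A enzyme for full effect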
NRP1-CendR mod: modulators of CendR peptide binding to NRP-1, primary screen, biochemical, fluorescence polarization, uHTS. Neuropilin-1 (Homo sapiens), O14786. FAM-RPARPAR peptide binding to NRP-1. inhibition, % at 25 µM. actives 0.85% (n = 360,000). AID 602438, 2012;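 active = inhibition or corrected inhibition above about 18%, plus a signal ratio from 0.5 to 1.5, limit read from the data, passing the limit was not always enough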
Target sequence (O14786 whole entry, looked up): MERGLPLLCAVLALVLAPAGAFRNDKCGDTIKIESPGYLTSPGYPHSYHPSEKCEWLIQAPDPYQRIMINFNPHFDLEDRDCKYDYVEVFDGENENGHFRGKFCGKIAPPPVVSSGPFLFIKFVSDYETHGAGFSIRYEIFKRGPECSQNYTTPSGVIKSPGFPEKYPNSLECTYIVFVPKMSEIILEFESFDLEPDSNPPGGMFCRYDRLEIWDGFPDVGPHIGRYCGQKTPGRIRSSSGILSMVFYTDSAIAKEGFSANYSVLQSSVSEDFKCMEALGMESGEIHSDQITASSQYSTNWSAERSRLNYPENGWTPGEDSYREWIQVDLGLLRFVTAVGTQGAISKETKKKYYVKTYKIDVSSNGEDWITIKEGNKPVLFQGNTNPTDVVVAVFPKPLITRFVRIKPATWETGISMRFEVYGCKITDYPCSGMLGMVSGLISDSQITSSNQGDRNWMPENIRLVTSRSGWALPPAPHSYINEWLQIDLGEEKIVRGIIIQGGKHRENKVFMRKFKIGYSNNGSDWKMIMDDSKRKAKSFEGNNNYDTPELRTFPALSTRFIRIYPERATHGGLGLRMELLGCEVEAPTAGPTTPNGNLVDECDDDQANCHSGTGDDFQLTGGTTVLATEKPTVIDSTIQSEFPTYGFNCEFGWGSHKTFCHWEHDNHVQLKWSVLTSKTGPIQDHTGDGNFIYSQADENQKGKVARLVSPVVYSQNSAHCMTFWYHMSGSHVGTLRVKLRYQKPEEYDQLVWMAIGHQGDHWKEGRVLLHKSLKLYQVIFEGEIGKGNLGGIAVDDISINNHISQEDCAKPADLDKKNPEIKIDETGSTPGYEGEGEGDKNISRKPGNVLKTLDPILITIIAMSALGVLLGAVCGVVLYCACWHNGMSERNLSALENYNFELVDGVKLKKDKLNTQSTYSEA
PfM18AAP inh: PfM18AAP inhibitors, malaria aminopeptidase, primary screen, biochemical, QFRET, recombinant enzyme | H-Glu-NHMec fluorogenic cleavage | inhibition, % at 7.35 µM | actives 1.2% (n = 290,000) | AID 1822, 2009;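 active = inhibition above the campaign mean inhibition over all tested compounds plus 3 SD, cut at about 28% in these data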;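 note: 0% = plate median of test compound wells and 100% = 2 mM ZnCl2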
Yeast superoxide: reduction of superoxide in aged yeast, primary screen, HTS; S. cerevisiae aged cells, superoxide DHE fluorescence; stronger effect = lower value; superoxide response (% of plate mean), % at 10 µM; actives 0.18% (n = 330,000);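 active = superoxide response under a set limit, about three screen SD below normal, cut at about 65% in these data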;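 note: yeast aged for seven days with compound at 30 °C before DHE staining; 100% = average MFI of all compound-treated wells on the plate with controls excluded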
APOBEC3G inh: APOBEC3G DNA deaminase inhibitors, primary screen, biochemical, fluorescence, single-stranded DNA substrate, uHTS; actives 0.28% (n = 330,000); inhibition, % at 20 µM; recombinant A3G, ssDNA deamination FAM/TAMRA fluorescence; DNA dC->dU-editing enzyme APOBEC-3G (Homo sapiens), Q9HC16;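 active = inhibition of at least 40% at 20 µM, with no more than 30% in the related APOBEC3A deaminase screen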;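 note: plate controls were DMSO wells with A3G for no effect and wells lacking A3G enzyme for full effect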
* marks the source's active call; other numbers are inactive results; / = no result given. In the library only some 5.2% were active in any assay of this set; here they are far more common.

SMILES	ALR H2O2 inh	A3A deaminase	NRP1-CendR mod	PfM18AAP inh	Yeast superoxide	APOBEC3G inh
CCn1c(N)c(C(=O)COC(=O)CCc2nc3ccccc3c(=O)[nH]2)c(=O)[nH]c1=O	-1	5	8	/	115	-1
CCOc1ccc(CCNC(=O)CS(=O)(=O)Cc2nc(-c3cccc(OC)c3)oc2C)cc1	-9	-3	-2	-6	101	1
Cc1cccc(C(CC(=O)NCc2ccco2)c2ccccc2)c1O (stereo not given)	31	-1	3	10	87	-9
COCCNC(=O)c1cc2c(-c3ccc(Cl)cc3)nn(C)c2s1	92*	-2	-10	-6	99	-5
O=C1CCN(CCc2ccccc2)CCN1[C@H](CO)Cc1ccccc1	1	-2	2	4	102	3
COc1ccc(NC(C)=O)cc1S(=O)(=O)NC(Cc1ccccc1)C(=O)O (stereo not given)	-2	3	4	-1	101	-5
COc1ccc(N2CSC3=C(C#N)C(c4ccc(OC)c(OC)c4)CC(=O)N3C2)c(OC)c1 (stereo not given)	52	1	-7	18	103	38
Cc1[nH]c(=O)[nH]c(=O)c1S(=O)(=O)N1CCCCC1	-4	-3	12	2	93	-8
Cc1cccnc1NC(=S)NC(=O)/C=C/c1ccco1	13	-1	-18	2	103	-6
O=C(CSc1n[nH]c(-c2ccncc2)n1)Nc1ccc(Cl)cc1	2	-1	2	-3	106	-5
CCOC(=O)N1CCc2c(sc(NC(=O)Cc3ccccc3)c2C(=O)c2ccc(OC)cc2)C1	9	0	12	1	99	-6
Cc1sc(N)c(C(=O)c2ccccc2)c1C	31	-5	-14	32*	111	-8
Cc1ccc(C)c(OCC(=O)N/N=C\c2cccn2C)c1	13	1	35*	2	132	3
Cc1c(Cl)cccc1NC(=S)Nc1ccc2[nH]c(=O)[nH]c2c1	95*	6	-2	8	94	-2
COC(=O)c1ccc(COc2ccc(C=O)cc2)o1	-2	-4	-1	-3	98	-6
COCCNC(=O)C1Nc2ccc(OC(F)(F)F)cc2C2C=CCC12 (stereo not given)	0	0	13	/	95	-11
O=C(O)CSc1nnc(-c2ccc(Cl)cc2Cl)n1-c1ccc(Cl)cc1	/	31	26*	-4	110	0
CCn1c(SCC(=O)Nc2ccc(NC(C)=O)cc2)nnc1C1CC1	-10	5	10	3	77	1
CCn1c(-c2cc(Br)ccc2O)n[nH]c1=S	98*	-3	-5	18	109	39
COCCN(CCOC)Cc1cc(=O)oc2ccc3ccccc3c12	/	/	7	/	/	/
CC(Oc1ccc(Cl)cc1Cl)C(=O)Nc1ccc(O)cc1 (stereo not given)	98*	0	3	5	105	-3
Cc1ccc(/C(N)=N/OC(=O)c2cccs2)cc1	86*	1	-4	1	108	-7
CC1(OC(=O)c2ccc(Cl)nc2)C(=O)C=C2C=C(C3CC3)OC=C2C1=O (stereo not given)	-14	-4	/	/	97	-10
CC(C)C(NC(=O)c1ccccc1F)C(=O)NCc1ccc(S(=O)(=O)N2CCOCC2)cc1 (stereo not given)	/	-1	5	/	/	-7
COC(=O)CC1=NN(c2nc3ccccc3s2)C(=O)/C1=C/N(C)C	96*	-1	2	1	92	-5
SMILES	ALR H2O2 inh	A3A deaminase	NRP1-CendR mod	PfM18AAP inh	Yeast superoxide	APOBEC3G inh
COc1ccc(S(=O)(=O)N2CCCCC2c2cc(C(=O)Nc3ccc(OC)cc3C)no2)cc1 (stereo not given)	/	/	45*	/	/	/
CCn1cnc2cc(NCc3cccc(OC)c3O)ccc21	94*	-3	5	8	96	-5
CCn1c(SCC(=O)Nc2nccs2)nnc1-c1cccnc1	-17	-2	1	2	76	-5
CC(Nc1nc(-c2ccc3c(c2)NC(=O)CO3)cs1)c1ccccc1 (stereo not given)	98*	-1	-4	4	106	0
COc1ccc(N2CCN(CCNC(=O)CCS(=O)(=O)c3cccc4nsnc34)CC2)cc1	94*	2	/	-3	97	0
CCCC1CCC(c2ccc(/C(N)=N/O)cc2)CC1 (stereo not given)	94*	7	-15	1	111	-11
Cc1ccc2nc(NC(=O)CSc3nc(=O)n(CCN(C)C)c4c3CCCC4)sc2c1	98*	0	-6	/	97	1
Cc1ccc(-c2nc(-c3ccc(Cl)cc3)sc2CC(=O)O)c(C)c1	99*	-3	11	-2	140	-6
O=C(CNC(=O)c1ccco1)NCC(=O)OCC(=O)c1ccc(Cl)c([N+](=O)[O-])c1	98*	2	1	18	99	-1
Cc1cccc(NS(=O)(=O)c2cccc(C(=O)N3CCC3)c2)c1	2	-2	-6	/	119	-6
O=C(NCC(c1cccnc1)N1CCOCC1)C1CCCCC1 (stereo not given)	/	0	9	-2	97	-2
CC(=O)c1c(C)[nH]c(C(=O)OCC(=O)NCc2ccc(Cl)cc2)c1C	/	-1	9	/	102	-5
Cc1ccc(/C=C2/SC(=O)NC2=S)o1	/	72	53*	26	/	46
CCCC(=O)Nc1ccc(NCc2ccc(C)s2)cc1	91*	-10	3	1	101	-9
OCCN(Cc1ccccc1)Cc1nc(CC2CC2)no1	-2	-7	-2	-4	115	-2
O=C(CSc1nccc(=O)[nH]1)Nc1ccc(Oc2ccccc2)cc1	-7	-1	1	-2	105	-3
Cc1nc(C(=O)N2CCCC(Nc3ccc(C)c(C)c3)C2)cs1 (stereo not given)	99*	-4	8	1	110	-3
O=C1c2ccccc2CSc2c(O)cccc21	80*	2	-2	/	98	8
CN(CC(=O)Nc1ccc(F)cc1)C(=O)CSc1nccn1C	-4	-3	4	/	90	-11
O=C(CSc1nc2ccccc2n1Cc1ccccc1)N/N=C/c1ccccc1C(=O)O	3	0	-15	2	104	-5
